High-throughput results deposited in PubChem BioAssay by National Center for Advancing Translational Sciences (NCATS).
In the library only some 11% were active in any assay of this set; here they are far more common.
IMPase Li inh: membrane-permeable IMPase blocker, potentiated with lithium; CHO-M1 cells, IP1 TR-FRET (IP-One), carbachol + lithium; Potency, µM (top dose mostly 59.4 µM), without a hit: at the top dose activity, negative = IMPase inhibition, usual class: inhibitors; 210,000 compounds, 0.35% hits; active means well fitted curve in the direction sought with a large enough effect; inconclusive means small, poorly fitted or top-dose-only effect, or another doubt; inactive means no such curve, though single readings can be large; an effect the other way counts as inactive or inconclusive;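 further: IP1 builds up when IMPase is blocked and the TR-FRET signal falls; potency means the concentration at half of the fitted maximal effect; plate controls were basal vehicle for no effect and high inhibitor control for full effect; nearly all actives have a fitted effect of over 50% in size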
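IP1 accumulation measured by competitive TR-FRET in lysed CHO-M1 cells after 30 min compound exposure at 37C, with a small lithium addition to potentiate weak responses. Hill-equation AC50 from ratio and donor-channel data.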
HPGD inh: blocks human HPGD enzyme activity | 150,000 compounds, 4.3% hits | P15428 | purified HPGD, NADH fluorescence kinetic, PGE2 substrate | AID 894 | Potency, µM, for inactives: at the top dose activity change, negative = inhibition, actives largely listed as inhibitors; further: potency means the concentration at half of the fitted maximal effect
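NADH formation kinetics: reaction with 30 uM PGE2 and 1 mM NAD+ (final), 20 nM enzyme, Tris-HCl pH 8 with Tween 20, after 15 min compound preincubation at room temperature. Fluorescence change, last versus first of five reads.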
ALOX12 inhib: inhibitors of human 12-lipoxygenase (ALOX12) | P18054 | purified 12-hLO, xylenol orange hydroperoxide absorbance | 150,000 compounds, 0.12% hits | Potency, µM (doses to about 57.1 µM), for inactives: at the highest dose activity change, negative = inhibition, hits mostly inhibitors; active means well fitted curve in the direction sought with a large enough effect; inconclusive means small, poorly fitted or top-dose-only effect, or another doubt; inactive means no such curve, though single readings can be large; an effect the other way counts as inactive or inconclusive; further: potency means the concentration at half of the fitted maximal effect; nearly all actives have a fitted effect of over 55% in size
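Xylenol orange chromogenic assay: hydroperoxide from 12hLO oxidises Fe(II), giving red-shifted Fe(III)-XO absorbance. Conditions: 150 nM enzyme, 40 uM arachidonic acid, 25 mM Hepes pH 7.0, 0.01% Triton X-100, 30 min, room temperature.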
ALDH1A1 block: blocks purified human ALDH1A1 activity. P00352. Purified ALDH1A1, NADH fluorescence, propionaldehyde substrate. Potency, µM (series often up to 75.3 µM), for the others: at the top dose activity, negative = inhibition, most hits filed as inhibitors. 220,000 compounds, 7.3% hits;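 further: potency means the concentration at half of the fitted maximal effect; plate controls were no enzyme wells and a reference inhibitor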
Target sequence (P00352 whole entry, looked up): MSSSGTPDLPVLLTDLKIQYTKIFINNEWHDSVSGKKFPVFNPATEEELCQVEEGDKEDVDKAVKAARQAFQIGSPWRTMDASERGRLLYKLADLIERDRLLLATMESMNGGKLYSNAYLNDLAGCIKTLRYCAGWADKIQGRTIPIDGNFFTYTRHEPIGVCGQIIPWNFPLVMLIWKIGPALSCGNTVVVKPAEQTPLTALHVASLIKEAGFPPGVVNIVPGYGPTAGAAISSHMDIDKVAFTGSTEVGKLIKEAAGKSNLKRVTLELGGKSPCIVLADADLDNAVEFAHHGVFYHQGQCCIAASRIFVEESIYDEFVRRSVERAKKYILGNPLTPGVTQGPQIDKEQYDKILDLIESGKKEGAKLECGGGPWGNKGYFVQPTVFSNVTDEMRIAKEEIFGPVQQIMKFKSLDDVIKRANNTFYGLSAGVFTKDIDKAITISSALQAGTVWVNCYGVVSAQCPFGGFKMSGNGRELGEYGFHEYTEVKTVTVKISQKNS
IMPase cell inh: IMPase inhibition in cells | P97697 | CHO-M1 cells, IP1 accumulation, HTRF TR-FRET ratio | inhibition (IP1 accumulation), % at 46.1 µM | 120,000 tested, under 10 active | AID 901; active means well fitted curve in the direction sought with a large enough effect in the signal ratio, not every such curve was filed as active; inconclusive means small, poorly fitted or top-dose-only effect, or a change in a side signal; inactive means no such curve, though single readings can be large or run the other way; the % refers to the signal ratio;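 further: cells stimulated with carbachol in lithium chloride buffer; plate controls were DMSO basal wells for no effect and reference inhibitor wells for full effect; higher means more IMPase inhibition seen as more IP1 and lower FRET ratio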
Target sequence (P97697 whole entry, looked up): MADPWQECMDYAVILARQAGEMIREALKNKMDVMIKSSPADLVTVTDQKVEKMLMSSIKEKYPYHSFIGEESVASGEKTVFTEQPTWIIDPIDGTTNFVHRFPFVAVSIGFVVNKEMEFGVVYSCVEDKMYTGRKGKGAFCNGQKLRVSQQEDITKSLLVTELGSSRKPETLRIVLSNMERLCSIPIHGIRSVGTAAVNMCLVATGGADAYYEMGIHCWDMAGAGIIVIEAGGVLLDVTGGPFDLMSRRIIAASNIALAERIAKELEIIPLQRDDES
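Cellular IMPase inhibition is scored as a rise in cytosolic IP1, detected by competitive TR-FRET between d2-labelled IP1 and a europium anti-IP1 antibody. M1-expressing CHO cells were stimulated with carbachol for 30 min at 37C, with lithium (50 mM LiCl) present in the buffer.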
PNC assembly inh: inhibitors of perinucleolar compartment assembly | activity change (PNC), negative = inhibition, % at 10 µM | PC3M PTB-GFP, PNC prevalence imaging, 16 h; stronger effect = lower value | 140,000 compounds, 3.1% hits;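 active means readout at or below -70, meaning at least 70% loss of cells showing the perinucleolar compartment, a nuclear body marking cancer cells; inconclusive means readout between -30 and a set limit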;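 further: plate controls were DMSO wells for no effect and camptothecin positive control wells for full effect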
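Read-out is percentage of cells bearing a perinucleolar compartment, from automated 20x imaging of fixed, Hoechst-stained PC3M PTB-GFP cells. Cells were seeded 4 h, then exposed 16 h to compound (23 nl of library stock) in duplicate plates.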
Numbers without * were called inactive; ? = inconclusive; / = not tested or not shown; [ ] = dose if it differs, or a comment. Unless noted, the call rests on the fitted dose curve; in most records, active means well fitted inhibition curve with a large enough effect (not every such curve was filed as active); inconclusive means small, poorly fitted or top-dose-only effect, or another doubt; inactive means no such curve, though single readings can be large or run the other way. Unless noted, on the % scale 0 is the no-effect control and ±100 the full control effect.

SMILES	IMPase Li inh	HPGD inh	ALOX12 inhib	ALDH1A1 block	IMPase cell inh	PNC assembly inh
CCCC(=O)Nc1nc(-c2ccc(OC)cc2)cs1	27.6%[38.3 µM]	-8.3%	-2.6%	-5.3%	3.3	-1.9
COc1ccc(CC(=O)N2CC3(C)CC2CC(C)(C)C3)cc1 (centres undefined)	16.1%[38.3 µM]	-29.7%	-1.2%	?	9.8	-10.0
CCOC(=O)CCN1CCN(C(=O)c2ccc(-n3c(=O)c(=O)[nH]c4ccccc43)cc2)CC1	/	-19.2%	-4.2%	?	/	/
CC(C)(C)OC(=O)NCC(=O)Oc1cc2oc(=O)cc(-c3ccccc3)c2cc1Cl	-11.3%	?	-2.1%	25.1µM*	/	?
COc1ccc(-n2c(C)cc(C(=O)COC(=O)Cn3cnc4ccccc43)c2C)cc1	25.8%[38.3 µM]	-28.9%	-3.5%	12.6µM*	1.0	-27.5
O=C(C1CCN(S(=O)(=O)c2ccc(Br)s2)CC1)N1CCN(c2cccc(Cl)c2)CC1	/	/	/	/	2.3	/
Nc1nc(SCC(=O)Nc2cc(S(=O)(=O)N3CCOCC3)ccc2Cl)n[nH]1	-0.3%	/	/	-6.3%	/	/
COCC(=O)Nc1cc(C)c2c(=O)oc3ccccc3c2n1	-7.4%	/	/	-0.5%	/	/
CC(=O)Nc1cccc(NC(=O)c2ccc(C)c([N+](=O)[O-])c2)c1	-7.8%	/	/	-5.1%	/	/
CN1C(=O)c2ccc(N3CCCC3)cc2C1=O	-5.1%[38.3 µM]	-29.7%	5.9%	?	2.5	27.3
CCCN1Cc2cccc(C(=O)NCc3ccc4c(c3)OCO4)c2C1=O	9.5%[38.3 µM]	-9.2%	-10.9%	14.1µM*	-6.1	?
CC1=C(C(=O)c2ccccc2)C(c2ccc(OC(F)F)cc2)NC(=S)N1 (centres undefined)	10.6%	/	/	1.12µM*	/	/
CCOC(=O)c1c(C)c(C(=O)N2CCN(C(=O)c3ccco3)CC2)c(C)n1C	-16.7%[38.3 µM]	-5.6%	9.0%	12.6µM*	2.9	16.8
Cc1occc1C(=O)N/N=C/C1=C(N2CCOCC2)C(=C\c2ccc(Cl)cc2Cl)/CC1	-4.8%	?	-4.8%	?	/	-14.4
CCOC(=O)N1CCN(c2c(NCCOC)c(=O)c2=O)CC1	-10.0%[38.3 µM]	-15.0%	-7.5%	31.6µM*	5.2	-25.3
CCCCc1cc2c(cn1)=C(OC(=O)c1ccco1)C(C)(OC(=O)CC)C(=O)C=2 (centres undefined)	5.2%	-13.3%	-1.6%[11.4 µM]	2µM*	/	/
CN1C=CC=C/C1=C1\SC(=S)N(C2CCCCC2)C1=O	13.5%[38.3 µM]	-13.8%	-13.8%	14.1µM*	19.2	-7.9
Cc1cc(Nc2ccc(Cl)cc2)n(-c2cccc(Cl)c2)n1	40.6%[38.3 µM]	-16.7%	-12.8%	-7.2%	2.4	-3.3
CO[C@@H]1COC(=O)[C@H](C)NC(=O)C/C=C\[C@@H](C)[C@@H](NS(=O)(=O)c2ccc(C)cc2)COC(=O)C/C=C\[C@@H]1C	/	/	/	-6.9%[13.5 µM]	/	/
CCC1=C2CC[C@H]3C(=O)N(CC(=O)OC)C(=O)[C@H]3[C@H]2[C@@]2(C)C(=NCCc3c[nH]c4ccccc34)OC(=O)N2C1=O	-19.3%	-2.0%	-1.9%	-3.8%	/	/
CCOc1ccc(C(=O)CN2CCN(S(=O)(=O)c3ccc(OC)cc3)CC2)cc1	30.0%[38.3 µM]	-5.7%	-3.1%	20µM*	4.7	-14.0
CCCN(C(=O)CCc1nc(-c2ccccc2F)no1)c1ccc(CC)cc1	/	/	/	/	16.1	/
Cc1ccc(NC(=O)N2CCCN(Cc3ccc(F)cc3)C2)cc1C	-7.6%[38.3 µM]	-14.9%	?	-1.3%	0.5	?
CCn1c2ccccc2c2cc(NC(=O)COc3cc(C)ccc3C)ccc21	/	/	/	/	-5.8	/
CCCCC/C=C\C/C=C\CCCCCCCC(=O)NCC(=O)O	1.4%	-11.9%	2.9%	4.3%	/	/
SMILES	IMPase Li inh	HPGD inh	ALOX12 inhib	ALDH1A1 block	IMPase cell inh	PNC assembly inh
COc1ccccc1CCn1c(=O)c(-c2ccc(F)cc2)nc2cncnc21	24.1%	-1.1%	2.6%	4.2%	/	/
CCN(CC)CCn1c(-c2ccccc2)nc2c(N3CCOCC3)nc(C)nc21	3.6%	?	-0.1%	?	/	/
O=C(c1cc(N2C(=O)C3C4CCC(C4)C3C2=O)ccc1Cl)N1CCN(c2ccc(F)cc2)CC1 (centres undefined)	14.9%	-17.2%	2.9%	-8.5%	6.4	0.8
N#CCCCSc1nnnn1-c1cc(C(F)(F)F)cc(C(F)(F)F)c1	17.7%	-0.4%	/	-2.1%	/	/
CCOC(=O)c1ccc(-c2ccc(/C=C(\C#N)C(=O)Nc3ccc(C)cc3OC)o2)cc1	/	/	/	/	13.0	/
O=C(Nc1ccc2c(c1)OCO2)N1CCN(C(=O)C2CCCO2)CC1 (centres undefined)	-0.9%	-12.4%	5.7%	-0.6%	9.2	-100.0*
CC(/C=C/c1ccc(N(C)C)cc1)=N/N=C1/NC(=O)CC(C(=O)Nc2ccc(Cl)cc2)S1 (centres undefined)	-0.8%	-23.0%	-9.2%	25.1µM*	/	13.3
Cn1c(=O)c(-c2cccs2)nc2cnc(N3CCNCC3)nc21	-2.7%	/	/	?	/	/
O=C(NCC1CCCO1)c1ccc(Cn2c(=S)[nH]c3ccccc3c2=O)cc1 (centres undefined)	1.9%	/	/	-9.0%	/	/
CC1CC(C)(C)CC2(C1)NC(=S)N(c1ccccc1)N2 (centres undefined)	28.2%[38.3 µM]	-9.3%	?	15.8µM*	-5.0	-16.5
c1cncc(-c2ccc3ncnc(NC4CCNCC4)c3c2)c1	8.5%	/	/	-6.0%	/	/
c1ccc(Cn2cc(CN3CCCCO3)c(-c3ccc4c(c3)OCO4)n2)cc1	17.2%	/	/	31.6µM*	/	/
O=C(NCC1CCCO1)c1onc(CSc2ccccc2)c1C(=O)O (centres undefined)	-11.6%[38.3 µM]	-9.2%	-1.1%	-4.7%	-9.4	96.8
CC(C)(C)c1ccc(CN2CCN([C@H](c3ccccc3)c3ccc(Cl)cc3)CC2)cc1	3.7%	3.4%	4.6%[11.4 µM]	-2.7%[13.5 µM]	/	/
CC(Sc1ccsc1[N+](=O)[O-])C(=O)NCCc1ccc(Cl)cc1 (centres undefined)	15.3%[38.3 µM]	-11.0%	-11.6%	3.16µM*	1.1	-6.0
CCC(CC)=NNc1cccc([N+](=O)[O-])c1	16.1%	?	?	28.2µM*	2.4	-21.3
CCCCCOCC1CC(C/C(C)=N/Nc2nc(-c3ccccc3)cs2)C(=O)O1 (centres undefined)	0.9%[38.3 µM]	-6.5%	-2.1%	25.1µM*	-6.0	36.4
CC(=O)Nc1cccc(-c2nc3ccccc3s2)c1	-0.3%	/	/	-7.4%	/	/
S=C(Nc1ccc(Br)cc1Cl)Nn1cnnc1	-4.3%	/	/	7.94µM*	/	/
CCC1=C2CC[C@H]3C(=O)N(c4ccccc4)C(=O)[C@H]3[C@H]2[C@@]2(Cc3ccccc3)C(=O)N(CC(=O)OC)C(=O)N2C1=O	-8.4%	-2.4%	0.4%	0.9%	/	/
Cc1ccc(NC(=O)c2cc(N3C(=O)C4CCCCC4C3=O)ccc2N2CCOCC2)cc1 (centres undefined)	13.6%	/	/	22.4µM*	/	/
COc1ccc2oc(-c3ccccc3)c(C(N)=O)c2c1	11.2µM*	?	-1.1%	?	2.6	0.4
Nc1nc(SCC(=O)N2CCc3ccccc32)[nH]c(=O)c1-c1ccccc1	16.4%[38.3 µM]	-15.4%	2.7%	?	13.6	-106.5*
CN1Cc2c(C(=O)OC(C)(C)C)ncn2-c2ccsc2C1=O	11.1%	-6.2%	-1.2%	11.2µM*	0.5	/
COc1ccc(NC(=O)C(OC(=O)c2ccc([N+](=O)[O-])o2)c2ccccc2)cc1Cl (centres undefined)	10.9%	-19.7%	-7.5%	2.51µM*	8.3	14.5
